Reference: PubChem BioAssay AID651965 (National Center for Advancing Translational Sciences (NCATS), 2013)
The whole screen tested about 340,000 compounds, of which about 6,400 (1.9%) were called active. Roughly 4% stayed inconclusive and do not appear here. Calls come from the whole dose curve; as a rule, active = well fitted falling curve with a large enough effect; inconclusive = small, poorly fitted or top-dose-only effect; inactive = no such curve, though single readings can be large or run the other way. The list comes from a sample in which actives are over-represented; it also holds similar structures and randomly drawn compounds. Entries that show only a call come without a potency.

Each compound was assayed against ATP-dependent Clp protease proteolytic subunit (Bacillus subtilis (strain 168)) (UniProt P80244) (assay: qHTS Assay for Activators of ClpP). Details: purified B. subtilis ClpP, FRET peptide cleavage, 20 min; series mostly up to 57.5 µM.
Outline: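 ClpP 10 microg/mL final, pH 8 Tris/KCl buffer with BSA, glycerol, Tween-20; compound pinned in; FRET-FV substrate; RT 20 min; Ex320/Em430; ΔFRET vs ADEP 5.8 microM, DMSO, no enzyme.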
Note: the source files actives as falling curves though it sought activators and does not explain the sign; nearly all actives have a fitted effect of over 65% in size.
Potency is the fitted concentration of half-maximal effect.

ATP-dependent Clp protease proteolytic subunit (Bacillus subtilis (strain 168)), sequence (P80244 whole entry, looked up): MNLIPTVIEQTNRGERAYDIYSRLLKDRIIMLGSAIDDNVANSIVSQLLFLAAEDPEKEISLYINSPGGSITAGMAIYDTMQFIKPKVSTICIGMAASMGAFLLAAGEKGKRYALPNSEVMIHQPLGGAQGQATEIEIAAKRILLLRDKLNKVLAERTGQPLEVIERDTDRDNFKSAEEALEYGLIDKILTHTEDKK

SMILES	Potency
CCCCNC(=O)C[C@@H]1C[C@@]2(C(=O)OCC)CCC=C2N(Cc2cccc3ccccc23)C1=O	inactive
CCOC(=O)c1c(-c2ccc(OC)cc2)oc2ccc(OCc3ccc(C(=O)OC)cc3)cc12	inactive
COc1ccc(-c2cn3ccc(C)cc3n2)cc1	inactive
O=C1C(Sc2cccc(F)c2)=C[C@@]2(O)CC[C@@H](O)[C@]1(Sc1cccc(F)c1)[C@H]2O	inactive
CCOC(=O)c1cc2cc3ccccc3cc2oc1=O	inactive
COc1ccc2c(c1OC)C(=O)N(c1ncn[nH]1)C2	28.2 µM (active)
COc1cc(OC)cc(-c2cc3nc(C4CCN(C(=O)OC(C)(C)C)CC4)cc(=O)n3[nH]2)c1	25.1 µM (active)
CCOc1ccc(NC(=O)c2c(NC(=O)Cc3ccccc3)sc3c2CCCCC3)cc1	inactive
COc1ccc(CC(N)c2csc(NC(=O)Nc3ccc(C(C)C)cc3)n2)cc1 (centres undefined)	inactive
C#CCNC(=O)C[C@@H]1C[C@@]2(C(=O)OCC)CCCC=C2N(Cc2ccco2)C1=O	inactive
CC(C)C1Cc2[nH][nH]c(=O)c2C(c2ccc(Cl)cc2)O1 (centres undefined)	inactive
COc1cccc(C(=O)c2cc3ccc(O)cc3oc2=O)c1	inactive
COc1ccc(CCNC(=O)c2ccc3c(c2)nc(C)n3-c2ccc(Br)cc2)cc1OC	inactive
O=C(O)c1cnn2c(C(F)(F)F)cc(-c3ccccc3)nc12	0.631 µM (active)
CCOCCC(=O)Nc1ccc2c(c1)c(=O)n(C)n2-c1ccc2ccccc2c1	inactive
O=[N+]([O-])c1cc(C(F)(F)F)ccc1NN=C1CCCC1	31.6 µM (active)
CCOC(=O)c1ccn(S(=O)(=O)c2ccc(C)cc2)c1-c1ccccc1	inactive
CN(C)Cc1cn(-c2ccccc2)nc1-c1ccccc1	inactive
Cc1cc2nn(-c3ccc(Cl)cc3)nc2cc1NC(=O)C(C)C	inactive
c1ccc(-c2cc(-c3ccccc3)[nH]n2)cc1	inactive
O=S(=O)(c1ccc(Cl)cc1)c1nnn2c1nc(NC1CCCC1)c1sccc12	25.1 µM (active)
N#Cc1ccc(C(C(=O)NCc2ccccc2)n2c(=O)c(-c3ccco3)nc3ccccc32)cc1 (centres undefined)	inactive
COc1ccc(CCNc2nc(-c3ccc(Cl)cc3)cc(C(F)(F)F)n2)cc1OC	inactive
O=C(Nc1ccccc1)N1CCC(C(=O)N2CCN(Cc3ccccc3)CC2)CC1	inactive
CCOC(=O)[C@]12CCCC=C1N(CCC1=CCCCC1)C(=O)[C@H](CC(=O)N1CCCCC1)C2	inactive

SMILES	Potency
CCc1ccc(-c2cc3c(=O)n(CC(=O)NCCCN4CCN(Cc5ccccc5)CC4)nc(C)n3n2)cc1	inactive
N=c1oc2ccccc2cc1C(=O)NCc1ccccc1	inactive
COc1ccc(/C=C2\SC(=O)N(CCC(=O)NC3CCS(=O)(=O)C3)C2=O)cc1 (centres undefined)	inactive
CCN(CC)CCNC(=O)CCCCCn1c(=O)[nH]c2cc(C(=O)OC)ccc2c1=O	28.2 µM (active)
COc1ccc(CCNC(=O)Cc2ccc(C)cc2)cc1OC	inactive
CCc1ccc(Oc2coc3cc(OC(=O)c4cc5ccccc5oc4=O)ccc3c2=O)cc1	inactive
C[C@H](NC(=O)[C@@H]1CCCN1C(=O)[C@@H]1CCCN1C(=O)c1ccccc1)c1ccccc1	inactive
O=C1c2ccccc2C(=O)N1c1ccccc1S(=O)C(F)(F)F (centres undefined)	inactive
Cc1ccc(C(=O)NC(=S)NCc2cccnc2)cc1	inactive
Cc1ccc(C2CCN(C(=S)Nc3cccc(Cl)c3)C2)cc1 (centres undefined)	inactive
Cc1cccc(C(=O)Nc2ccc(-c3nc4ncccc4o3)cc2C)c1	35.5 µM (active)
CCC(C)n1[nH]c(=O)c2c(C)cc(C)nc21 (centres undefined)	inactive
O=S1(=O)CC(N2CCN(Cc3ccccc3F)CC2)CN1Cc1cn(Cc2ccccc2)nn1 (centres undefined)	inactive
O=C(O)CCC(=O)N(Cc1ccccc1)Cc1ccccc1	inactive
Cc1cccc(CNC(=O)c2sc(=O)n(Cc3ccccc3C)c2C)c1	inactive
NC1=CC(=O)C(=O)c2cccnc21	inactive
Cc1ccccc1CN1CCN(CC(=O)NCc2ccccn2)C1=O	inactive
O=C(Cn1nc(Cc2cccnc2)c2ccccc2c1=O)N1CCN(c2ccccc2F)CC1	inactive
CN(N=O)c1ccc(C=C2c3ccccc3-c3ccccc32)cc1	inactive
O=C(CCN1C(=O)c2ccccc2C1=O)NCCN1CCOCC1	inactive
COC(=O)[C@@]12C[C@@H](CC(=O)N3CCC(c4ccccc4)CC3)C(=O)N(Cc3ccccc3)C1=CCC(C)(C)C2	inactive
CCOC(=O)C1=CC[C@@H](c2ccccc2)N(S(=O)(=O)c2ccc(C)cc2)[C@H]1c1cccc(OC)c1	inactive
Cc1cc(NCc2ccco2)n2c(nc3ccccc32)c1C#N	28.2 µM (active)
CC(C)(C)c1cc(=O)n2c(nc3ccccc32)[nH]1	15.8 µM (active)
CC(C)c1cc(Cn2c3ccccc3c(=O)n2C(C)Cn2cc(C3CC3)nn2)on1 (centres undefined)	inactive

SMILES	Potency
CN(Cc1ccccc1)c1ccc(/C=C/c2ccnc3ccccc23)cc1	inactive
NC(=O)Nc1ccc(/C=C/c2ccnc3ccccc23)cc1	inactive
Cc1ccc(-c2nc3ccc(Br)cn3c2Cc2ccccc2C(F)(F)F)cc1	inactive
Cc1ccc(-c2cnc(C(O)c3cc(Cl)cc(Cl)c3)[nH]2)cc1 (centres undefined)	inactive
OC[C@@H]1CN(Cc2ccc(F)cc2)C[C@H](n2cnc3c(NC4CCCC4)ncnc32)O1	inactive
CC(C)Cn1c(N)c(C(=O)NCc2cccs2)c2nc3ccccc3nc21	7.08 µM (active)
C=CCOc1ccccc1CNn1c(C)n[nH]c1=S	inactive
CC(=O)c1ccc(-c2cnc3c(NC=O)cc(-c4cccc(NS(C)(=O)=O)c4)cn23)cc1	inactive
Cc1cc(Br)cn2c(Cc3ccccc3C(F)(F)F)c(-c3ccc(Cl)cc3)nc12	inactive
NS(=O)(=O)c1ccc(NC(=O)COC(=O)C2(c3ccc(F)cc3)CCCC2)cc1	28.2 µM (active)
Cc1nc(N2CCOCC2)nc2c1CCCC2	28.2 µM (active)
CC1(C(=O)NCc2ccc3c(c2)OCO3)CCN1CCc1ccccc1 (centres undefined)	inactive
CCC(C)(C)NC(=O)C(c1ccc(O)cc1)N(C(=O)Cn1nnc2ccccc21)c1ccc(NC(C)=O)cc1 (centres undefined)	inactive
Cc1nc2ccccc2nc1CC(O)(c1ccccc1)c1ccccc1	inactive
CCc1cc(=O)oc2cc(C)cc(OC(C)C(=O)O)c12 (centres undefined)	3.55 µM (active)
COc1ccccc1-c1sc2ccccc2c1C#CC1(O)CCCCC1	inactive
Cc1ccc(C(O)c2ncc(-c3ccccc3F)[nH]2)cc1F (centres undefined)	inactive
CCCCCn1c(=O)[nH]c2cc(C(=O)NCCN(C)CCCC)ccc2c1=O	inactive
Cc1ccccc1OCc1ccc(-c2nc(C#N)c(N3CCCCC3)o2)o1	inactive
COc1ccc(C(=O)Nc2c(Cl)cc(Cl)cc2C(=O)N2CCC(C)CC2)cc1	15.8 µM (active)
COc1cncc(-c2cnc3sc(NCCc4ccccn4)nn23)c1	inactive
c1ccc(-c2ccnc3nc(-n4cccc4)nn23)cc1	1.78 µM (active)
CCOC(=O)c1c(NC(=O)c2cc(-c3ccc(Cl)cc3)on2)sc2c1CCCC2	inactive
OC(c1ccc(Cl)cc1)c1ncc(-c2ccc(Cl)cc2)[nH]1 (centres undefined)	inactive
CCOc1cc2[nH]c(=S)n(Cc3ccc(C(=O)NCCOC)cc3)c(=O)c2cc1OCC	inactive

SMILES	Potency
CCOC(=O)c1ccc(Nc2cc3ccccc3c(=O)[nH]2)cc1	inactive
CCc1nc2c(OCCOc3ccc(F)cc3)cccn2c1N(C)C(=O)c1ccccc1F	inactive
C/C=C/NNC(=O)Cc1ccc(OC)cc1	inactive
CC1=CC(C)(C)Nc2ccc(OC(=O)CN3C(=O)C4CCCCC4C3=O)cc21 (centres undefined)	inactive
C[C@@H]1Cn2cnc(C(=O)Nc3ccc(CNC(=O)OC(C)(C)C)cc3)c2C(=O)N1	inactive
COc1cccc(NC(=O)CN2CCN(c3nc(-c4cccc(OC)c4)cs3)CC2)c1	17.8 µM (active)
OC(c1nnc(-c2ccccc2)o1)c1cccs1 (centres undefined)	inactive
O=C(NCCCN1CCOCC1)c1cnn2c(-c3ccccc3)cc(-c3ccccc3)nc12	15.8 µM (active)
CN1OC[C@@H]2CN[C@H](c3ccc(-c4ccccc4)cc3)C[C@@H]21	inactive
CCCCC[C@@H]1C=C(C(=O)OCC)[C@H](c2ccccc2)N1S(=O)(=O)c1ccc(C)cc1	inactive
Cc1ccnc(N2CCC(C(=O)NC3CCCCCC3)CC2)n1	25.1 µM (active)
CCCC(=O)N1CCC1(C)C(=O)Nc1ccc(-n2cncn2)cc1 (centres undefined)	inactive
O=S(=O)(c1ccc(F)cc1)N1CC=C(c2ccccc2)CC1	inactive
CC1(C)CC(=O)c2cc(OCC(=O)NCC3CCCO3)ccc2O1 (centres undefined)	11.2 µM (active)
Cc1cc(NC(=O)CSCC(=O)NC(C)c2ccccc2)no1 (centres undefined)	inactive
COc1ccc(N2CCN(C(c3cc4ccc(C)cc4[nH]c3=O)c3nnnn3C3CCCC3)CC2)cc1 (centres undefined)	inactive
CN(Cc1ccccc1F)c1cc2c(c3c1ccn3C)C1CCC2O1 (centres undefined)	inactive
COc1cc(OC)c(OC)cc1/C=C1\C=Cc2ccccc21	inactive
CCOCCCNC(=O)c1cn(CC(C)C)c(=O)c2c1c1ccccc1n2C	39.8 µM (active)
COc1ccc(C(O)c2nc(-c3ccc4c(c3)OCO4)cs2)cc1 (centres undefined)	inactive
COc1cc([N+](=O)[O-])ccc1NC(=O)CN1CCCC1	inactive
COc1ccc(-c2csc(C(O)c3cccc(Cl)c3)n2)cn1 (centres undefined)	inactive
Cc1cccc(C(=O)Nc2ccc3c(c2)C(=O)N(CC(C)C)C3=O)c1	inactive
Cc1ccc(-n2ncc(C(=O)NC3CC3)c2C2CCN(C(=O)OC(C)(C)C)CC2)c(C)c1	inactive
